Inconclusive results are not listed. Calls of active or inactive are those of the source. The calls were made as follows: active = hit-call score of the fitted dose curve at least 0.9, where 1 is the maximum; inconclusive = response in the unintended direction; inactive = score below 0.9.
Experiments:
[1] = molecular target: Cellular tumor antigen p53 (Homo sapiens) (UniProt P04637); assay: TOX21_p53_BLA_p2_ratio: Tox21 HCT-116 p53 Agonism Beta-lactamase Assay, Ratio, Phase 2 (AID 2283592)
How it was run: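 In this cell-based reporter format, HCT116 cells were dosed with chemicals delivered from DMSO by 217-fold dilution and incubated 16 h at 37C. Emission at 460 and 530 nm after 2 h CCF4-AM loading provided the ratio, fitted upward versus DMSO.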

[2] = TOX21_p53_BLA_p3_viability: Viability Assessment in the Tox21 HCT-116 p53 Agonism Beta-lactamase Assay, Phase 3 (AID 2283593);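 also: cells exposed to compound for 16 h before reading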
How it was run: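 HCT-116 cells (4000/well) rested 5 h at 37C, then got DMSO compounds by pin tool (217-fold dilution) for 16 h at 37C, 5% CO2. After the bla read, CellTiter-Glo was added and luminescence read at 30 min, room temperature.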

[3] = TOX21_p53_BLA_p4_viability: Viability Assessment in the Tox21 HCT-116 p53 Agonism Beta-lactamase Assay, Phase 4 (AID 2283597);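 also: hits lower the luminescence signal meaning cytotoxicity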
How it was run: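 We seeded HCT116 p53 reporter cells at 4000/well and waited 5 h. We then added compounds in DMSO at a 217-fold dilution and incubated for 16 h. Viability was read as CellTiter-Glo luminescence after 30 min at RT.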

[4] = TOX21_p53_BLA_p5_viability: Viability Assessment in the Tox21 HCT-116 p53 Agonism Beta-lactamase Assay, Phase 5 (AID 2283600)
How it was run: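 Compounds, pinned from DMSO at 217-fold dilution, were left on the cells for 16 h. The viability endpoint was ATP content measured by CellTiter-Glo luminescence, where falling signal reflects cytotoxicity.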

[5] = molecular target: Cellular tumor antigen p53 (Homo sapiens) (UniProt P04637); assay: TOX21_p53_BLA_p3_ratio: Tox21 HCT-116 p53 Agonism Beta-lactamase Assay, Ratio, Phase 3 (AID 2283596)
How it was run: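 HCT116 p53-bla cells (4000/well) given compound in DMSO (217-fold dilution) after 5 h, incubated 16 h at 37C. CCF4-AM substrate 2 h at room temperature; 460/530 nm emission ratio, gain fitted against DMSO.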

[6] = molecular target: Cellular tumor antigen p53 (Homo sapiens) (UniProt P04637); assay: TOX21_p53_BLA_p5_ratio: Tox21 HCT-116 p53 Agonism Beta-lactamase Assay, Ratio, Phase 5 (AID 2283599)
How it was run: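 HCT-116 cells carrying a p53-inducible beta-lactamase reporter were seeded at 4000 cells/well and dosed after 5 h with compound in DMSO (217-fold dilution). After 16 h at 37C, CCF4-AM substrate was added for 2 h, and the 460/530 nm emission ratio was scored as gain-of-signal versus DMSO.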

[7] = molecular target: Cellular tumor antigen p53 (Homo sapiens) (UniProt P04637); assay: TOX21_p53_BLA_p4_ratio: Tox21 HCT-116 p53 Agonism Beta-lactamase Assay, Ratio, Phase 4 (AID 2283601)
How it was run: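 HCT116 cells carrying an inducible beta-lactamase reporter were plated at 4000 cells/well, rested 5 h, then exposed to compounds in DMSO (217-fold dilution) for 16 h at 37C. CCF4-AM substrate was loaded 2 h at room temperature; 460/530 nm emission ratio scored gain-of-signal versus DMSO.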

Measured: outcome

Cellular tumor antigen p53 (Homo sapiens), sequence (P04637 whole entry, looked up): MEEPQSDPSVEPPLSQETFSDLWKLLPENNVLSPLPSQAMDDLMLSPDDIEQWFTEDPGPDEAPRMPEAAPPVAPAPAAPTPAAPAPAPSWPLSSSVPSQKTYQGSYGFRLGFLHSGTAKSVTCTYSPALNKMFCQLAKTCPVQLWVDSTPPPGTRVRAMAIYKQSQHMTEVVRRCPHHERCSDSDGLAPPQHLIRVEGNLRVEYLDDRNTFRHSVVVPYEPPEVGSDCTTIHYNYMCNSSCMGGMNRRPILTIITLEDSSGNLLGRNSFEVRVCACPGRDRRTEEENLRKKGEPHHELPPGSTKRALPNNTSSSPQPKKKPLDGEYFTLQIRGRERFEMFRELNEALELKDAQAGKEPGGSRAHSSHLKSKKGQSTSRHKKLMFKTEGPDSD

CC(C)Br
inactive: [1] | [2] | [3]

Cn1cc[n+](C)c1 (tested in a mixture with another compound)
inactive: [1] | [2] | [3] | [4]

C=C(Cl)CSC(=S)N(CC)CC
inactive: [1] | [2] | [5] | [6] | [7]

CC=CCC#N
inactive: [1] | [2] | [5] | [6] | [7]

C[N+]1(C)[C@@H]2CC[C@H]1CC(OC(=O)c1c[nH]c3ccccc13)C2 (some centres not stated)
inactive: [1] | [2] | [3] | [6] | [4] | [7]

Cc1ccc(-c2nc3ccc(C)cn3c2CC(=O)N(C)C)cc1
inactive: [1] | [2] | [6] | [4] | [7]

CCCCc1ccc(C(=O)O)nc1
inactive: [1] | [2] | [3] | [4]

Cc1ccc2ccccc2c1
inactive: [1] | [2] | [5] | [7]

COc1ccc2c(c1OC)C(=O)O[C@H]2[C@@H]1c2cc3c(cc2CCN1C)OCO3
inactive: [1] | [2] | [5] | [6] | [4] | [7]
